# This is one part of a sample in which the strongest signals are shown more often than they occur.
# How the values were obtained:
# Assay in all cases: glycan array binding signal (z-score within array); higher = stronger binding
# Conditions in all cases: glycan notation: IUPAC condensed, linker removed
# [1] = molecular target: Fuc(a1-2)Gal(b1-3)GlcNAc(b1-2)Man(a1-3)[Fuc(a1-2)Gal(b1-3)GlcNAc(b1-2)Man(a1-6)]Man(b1-4)GlcNAc(b1-4)GlcNAc
# How it was run: (§1)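 Arrays were curated from the Consortium for Functional Glycomics database, 3228 in total, and kept only where the protein sequence was available. Binding is expressed as a within-array Z-score. This score was averaged across arrays of the same protein sequence at different concentrations or buffers and across linkers, and negative values can be read as non-binding.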
# [2] = molecular target: Fuc(a1-2)Gal(b1-3)GlcNAc(b1-3)[Fuc(a1-2)Gal(b1-3)GlcNAc(b1-6)]GalNAc
# How it was run: as §1
# [3] = molecular target: Fuc(a1-2)Gal(b1-4)GlcNAc(b1-6)GalNAc
# How it was run: as §1
# [4] = molecular target: Fuc(a1-2)Gal(b1-4)GlcNAc6S
# How it was run: as §1
# [5] = molecular target: Fuc(a1-2)Gal3S(b1-4)GlcNAc
# How it was run: as §1
# [6] = molecular target: Fuc(a1-2)[Gal(a1-3)]Gal(b1-3)GalNAc
# How it was run: as §1
# [7] = molecular target: Fuc(a1-2)[Gal(a1-3)]Gal(b1-4)GlcNAc
# How it was run: as §1
# [8] = molecular target: Fuc(a1-2)[Gal(a1-3)]Gal(b1-4)[Fuc(a1-3)]GlcNAc
# How it was run: as §1
# [9] = molecular target: Gal(a1-3)Gal(b1-3)GlcNAc(b1-2)Man(a1-3)[Gal(a1-3)Gal(b1-3)GlcNAc(b1-2)Man(a1-6)]Man(b1-4)GlcNAc(b1-4)GlcNAc
# How it was run: as §1
# [10] = molecular target: Gal(a1-3)Gal(b1-3)[Fuc(a1-4)]GlcNAc(b1-2)Man(a1-3)[Gal(a1-3)Gal(b1-3)[Fuc(a1-4)]GlcNAc(b1-2)Man(a1-6)]Man(b1-4)GlcNAc(b1-4)GlcNAc
# How it was run: as §1
# [11] = molecular target: Gal(a1-3)Gal(b1-4)Glc
# How it was run: as §1
# [12] = molecular target: Gal(a1-4)Gal(b1-3)GlcNAc(b1-2)Man(a1-3)[Gal(a1-4)Gal(b1-3)GlcNAc(b1-2)Man(a1-6)]Man(b1-4)GlcNAc(b1-4)GlcNAc
# How it was run: as §1
# [13] = molecular target: Gal(b1-3)GlcNAc(a1-6)Gal(b1-4)GlcNAc
# How it was run: as §1
# [14] = molecular target: Gal(b1-3)GlcNAc(b1-2)Man(a1-3)[Gal(b1-3)GlcNAc(b1-2)Man(a1-6)]Man(b1-4)GlcNAc(b1-4)GlcNAc
# How it was run: as §1
# [15] = molecular target: Gal(b1-3)[GlcNAc(b1-6)]GalNAc
# How it was run: as §1
# [16] = molecular target: Gal(b1-4)GlcNAc(b1-2)Man
# How it was run: as §1
# [17] = molecular target: Gal(b1-4)GlcNAc(b1-2)Man(a1-3)Man(b1-4)GlcNAc(b1-4)GlcNAc
# How it was run: as §1
# [18] = molecular target: Gal(b1-4)GlcNAc(b1-2)Man(a1-3)[Gal(b1-4)GlcNAc(b1-2)Man(a1-6)]Man(b1-4)GlcNAc(b1-4)[Fuc(a1-6)]GlcNAc
# How it was run: as §1
# [19] = molecular target: Gal(b1-4)GlcNAc(b1-3)Gal(b1-3)GalNAc
# How it was run: as §1
# [20] = molecular target: Gal(b1-4)GlcNAc(b1-3)Gal(b1-4)GlcNAc(b1-2)Man(a1-3)[Gal(b1-4)GlcNAc(b1-3)Gal(b1-4)GlcNAc(b1-2)Man(a1-6)]Man(b1-4)GlcNAc(b1-4)GlcNAc
# How it was run: as §1
# [21] = molecular target: Gal(b1-4)GlcNAc(b1-3)Gal(b1-4)GlcNAc(b1-2)[Gal(b1-4)GlcNAc(b1-3)Gal(b1-4)GlcNAc(b1-6)]Man(a1-6)[Gal(b1-4)GlcNAc(b1-3)Gal(b1-4)GlcNAc(b1-2)Man(a1-3)]Man(b1-4)GlcNAc(b1-4)[Fuc(a1-6)]GlcNAc
# How it was run: as §1
# [22] = molecular target: Gal(b1-4)GlcNAc(b1-3)Gal(b1-4)GlcNAc(b1-3)Gal(b1-4)GlcNAc(b1-3)Gal(b1-4)GlcNAc(b1-3)Gal(b1-4)GlcNAc(b1-2)Man(a1-3)[Gal(b1-4)GlcNAc(b1-3)Gal(b1-4)GlcNAc(b1-3)Gal(b1-4)GlcNAc(b1-3)Gal(b1-4)GlcNAc(b1-3)Gal(b1-4)GlcNAc(b1-2)Man(a1-6)]Man(b1-4)GlcNAc(b1-4)GlcNAc
# How it was run: as §1
# [23] = molecular target: Gal(b1-4)GlcNAc(b1-3)Gal(b1-4)GlcNAc(b1-3)Gal(b1-4)GlcNAc(b1-3)Gal(b1-4)GlcNAc(b1-3)Gal(b1-4)GlcNAc(b1-2)[Gal(b1-4)GlcNAc(b1-3)Gal(b1-4)GlcNAc(b1-3)Gal(b1-4)GlcNAc(b1-3)Gal(b1-4)GlcNAc(b1-3)Gal(b1-4)GlcNAc(b1-6)]Man(a1-6)[Gal(b1-4)GlcNAc(b1-3)Gal(b1-4)GlcNAc(b1-3)Gal(b1-4)GlcNAc(b1-3)Gal(b1-4)GlcNAc(b1-3)Gal(b1-4)GlcNAc(b1-2)Man(a1-3)]Man(b1-4)GlcNAc(b1-4)[Fuc(a1-6)]GlcNAc
# How it was run: as §1
# [24] = molecular target: Gal6S(b1-4)GlcNAc
# How it was run: as §1
# [25] = molecular target: GalNAc(b1-3)GlcNAc
# How it was run: as §1
# [26] = molecular target: Glc(a1-6)Glc(a1-6)Glc
# How it was run: as §1
# [27] = molecular target: GlcA(b1-3)Gal
# How it was run: as §1
# [28] = molecular target: GlcNAc(b1-3)Gal(b1-4)GlcNAc(b1-3)Gal(b1-4)GlcNAc(b1-3)Gal(b1-4)GlcNAc(b1-2)Man(a1-3)[GlcNAc(b1-3)Gal(b1-4)GlcNAc(b1-3)Gal(b1-4)GlcNAc(b1-3)Gal(b1-4)GlcNAc(b1-2)Man(a1-6)]Man(b1-4)GlcNAc(b1-4)GlcNAc
# How it was run: as §1
# [29] = molecular target: Kdn(a2-3)Gal(b1-4)Glc
# How it was run: as §1
# [30] = molecular target: Man(a1-6)Man
# How it was run: as §1
binder,measurement,setting,value
PX9961H-bth-557-24-557 (Bacteroides thetaiotaomicron) (protein) EETRTEVEKKNYMNNAEEAKDVLLGVYRTNTLDAMYGYYLSILFNLGTDISQVEGSGNENFRIIPTNSFPTTQSEVQQTWAALYTGIYRANDFLERISNKIGSYTTTDKKLATLYIAEARALRGMFYFELVRRFGNVVLMTSTQMSNQNPATYVQSAPEKVYEYIEDDLLYACDILPYATDDQYRESNDYRFSKGAALGLLTKVYATWAGYPVKDESKWEAAAKTARILVESGKHGLLKDYEQLWKNTCNGTWDPTESLIEISFYSPTVSGNSDPVGRIGKWNGVKTTAIAGVRGSCAANVKVVHTFVLDWREDVSDIRRDLSIANYQYTDTKKSLWVAGASDTDESAAEKDADPTKAQKNKQNYTPAKWDIQKYVTTNSFINNDKSNVNWYFLRYADVLLLYAEALNEWKHGPDAEAYNAINAVRRRGYGNPSNTSACDLPQGLDETSFREAVRKERSYELSFEGHRRQDLIRWGIYYKTVQATAKELGYWWEGTGSPNYSVATYTEEGKHELFPIPQRDMDLCIQFNQNPKW,glycan array binding signal (z-score),[1],3.58
same,glycan array binding signal (z-score),[2],-0.177
same,glycan array binding signal (z-score),[3],-0.051
same,glycan array binding signal (z-score),[4],-0.38
same,glycan array binding signal (z-score),[5],0.014
same,glycan array binding signal (z-score),[6],-0.242
same,glycan array binding signal (z-score),[7],-0.408
same,glycan array binding signal (z-score),[8],-0.18
same,glycan array binding signal (z-score),[9],4.31
same,glycan array binding signal (z-score),[10],-0.134
same,glycan array binding signal (z-score),[11],-0.054
same,glycan array binding signal (z-score),[12],5.85
same,glycan array binding signal (z-score),[13],-0.025
same,glycan array binding signal (z-score),[14],5.54
same,glycan array binding signal (z-score),[15],-0.03
same,glycan array binding signal (z-score),[16],-0.104
same,glycan array binding signal (z-score),[17],10.2
same,glycan array binding signal (z-score),[18],4.19
same,glycan array binding signal (z-score),[19],0.039
same,glycan array binding signal (z-score),[20],3.35
same,glycan array binding signal (z-score),[21],3.59
same,glycan array binding signal (z-score),[22],5.22
same,glycan array binding signal (z-score),[23],4.46
same,glycan array binding signal (z-score),[24],-0.033
same,glycan array binding signal (z-score),[25],-0.542
same,glycan array binding signal (z-score),[26],-0.402
same,glycan array binding signal (z-score),[27],-0.564
same,glycan array binding signal (z-score),[28],-0.299
same,glycan array binding signal (z-score),[29],-0.397
same,glycan array binding signal (z-score),[30],-0.064

# From the supplement of paper PMC8728848
